The supplement of paper PMC11219838
Unmarked numbers belong to inactive results.

What was measured:
Conditions in all cases: 60 µM; 5 days; temperature: 20 °C
Meloidogyne hapla J2 = assay: proportion of mobile M. hapla J2 relative to DMSO control (fraction of DMSO control); higher = more viable, less nematicidal, active = 0.7 or less
Summary of the method: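 About 25 M. hapla J2 were added per 96-well well in distilled water, and compound was pinned to 60 µM final (0.6% v/v DMSO). Sealed plates were shaken at 200 rpm for 5 days at 20 °C, then 2 µL 1 M NaOH was added before microscopic mobility scoring. Mobility was divided by the mean of eight DMSO wells on the same plate, and two biological replicates were averaged.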

[1] = test system: Caenorhabditis elegans dauer (daf-2(e1370)); assay: proportion of mobile C. elegans dauer larvae relative to DMSO control (fraction of DMSO control); higher = more viable, less nematicidal, active = 0.63 or less; extreme values may be limits of the assay
Summary of the method: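 The proportion of mobile worms, relative to DMSO wells, was scored by dissection microscope and averaged over two biological replicates. Worms were C. elegans dauers, about 20 per well in liquid NGM in 96-well plates, generated from synchronized larvae on MYOB plates with E. coli OP50 at 25 °C for 48 h. They were treated with compound pinned to 60 µM final (0.6% v/v DMSO) and kept in sealed plates shaken at 200 rpm for 5 days at 20 °C.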

Ditylenchus dipsaci = assay: proportion of mobile D. dipsaci (mixed stage) relative to DMSO control (fraction of DMSO control); higher = more viable, less nematicidal, active = 0.86 or less; extreme values may be limits of the assay
Summary of the method: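 D. dipsaci were grown on pea plants in Gamborg B-5 agar and extracted through a filter funnel into water, and about 20 worms were added per 96-well well in distilled water. Compound was pinned to 60 µM final (0.6% v/v DMSO), and sealed plates were shaken at 200 rpm for 5 days at 20 °C. After 2 µL 1 M NaOH was added, mobile worms were scored microscopically. Mobility was expressed relative to DMSO controls and averaged over two biological replicates.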

Compound | proportion of mobile M. hapla J2 (Meloidogyne hapla J2) | proportion of mobile C. elegans dauer larvae [1] | proportion of mobile D. dipsaci (Ditylenchus dipsaci)
Cc1ccc(C)c(-c2nc(-c3cccnc3)no2)c1 | 1.06 | 0.727 | 1
Cc1ccc(-c2nc(-c3ccccc3)no2)cc1 | 1.04 | 1 | 1
Clc1ccc(-c2noc(-c3ccccc3Cl)n2)cc1 | 0.927 | 1 | 1
CCOc1ccccc1-c1nc(-c2ccc(F)cc2)no1 | 1.06 | 1 | 1
O=C(c1ccccc1-c1nc(-c2ccccc2Cl)no1)N1CCCCC1 | 0.932 | 1 | 1
FC(F)(F)c1cccc(-c2noc(-c3ccc4c(c3)OCO4)n2)c1 | 1.06 | 1 | 1
Cc1ccc(-c2noc(C3CCCCC3)n2)cc1 | 1.05 | 1 | 1
COc1ccccc1-c1nnc(SCc2ccc(F)cc2)o1 | 0.329 (active) | 1 | 1
Clc1ccc(SCc2nc(-c3ccccn3)no2)cc1 | 0.0259 (active) | 0.5 (active) | 1
Cc1cccc(-c2noc(COc3cc(C)ccc3C)n2)c1 | 1.04 | 1 | 1
COc1ccc(-c2nnc(SCC(=O)OCc3ccccc3)o2)cc1 | 0.953 | 1 | 1
Cc1cccc(OCc2nc(-c3ccccc3Cl)no2)c1 | 1.08 | 1 | 1
COc1ccc(-c2noc(C3CCCCC3)n2)cc1 | 0.927 | 0.779 | 1
Cc1ccc(CSc2nnc(-c3ccncc3)o2)cc1 | 0.951 | 1 | 0.75 (active)
CC(=O)Nc1c(C)ccc(CNC(=O)CSc2nnc(-c3ccc(C(C)(C)C)cc3)o2)c1C | 0.88 | 1 | 1
O=C(CSc1nnc(-c2cccc(Br)c2)o1)c1ccccc1 | 1.02 | 1 | 0.714 (active)
COc1ccc(Br)cc1-c1noc(-c2ccncc2)n1 | 0.759 | 1 | 1
CCn1c(SCc2nc(-c3ccccc3)no2)nc2ccccc21 | 1.02 | 1 | 1
CCOc1ccccc1-c1nnc(SCC(=O)Nc2nc(C)cs2)o1 | 0.993 | 1 | 1

Compound | proportion of mobile M. hapla J2 (Meloidogyne hapla J2) | proportion of mobile C. elegans dauer larvae [1] | proportion of mobile D. dipsaci (Ditylenchus dipsaci)
CN(C(=O)CSc1nnc(-c2ccccc2)o1)c1ccccc1 | 1.02 | 1 | 1
Cc1ccc(-c2noc(-c3ccc4c(c3)OCCO4)n2)cc1 | 1 | 0.615 (active) | 1
Cc1cccc(-c2noc(-c3cc(Cl)ccc3Cl)n2)c1 | 1.08 | 1 | 1
CC(Oc1ccccc1)c1nc(-c2ccccn2)no1 (stereo unspecified) | 0.937 | 1 | 1
CCOc1ccccc1-c1nnc(SCC(=O)Nc2nccs2)o1 | 0.739 | 1 | 1
COc1ccccc1NC(=O)CSc1nnc(-c2ccccc2)o1 | 1.04 | 1 | 1
CCN(CC)C(=O)CSc1nnc(-c2cccc(Cl)c2)o1 | 0.922 | 1 | 1
CCOc1ccc(-c2nc(-c3ccc(C)cc3)no2)cc1 | 0.966 | 0.5 (active) | 1
COc1cccc(-c2nc(-c3ccc(Br)cc3)no2)c1 | 0.997 | 0.6 (active) | 1
CC(C)(C)c1ccc(-c2nnc(SCc3cccc(C#N)c3)o2)cc1 | 1.05 | 1 | 1
C(=C\c1ccccc1)/CSc1nnc(-c2ccncc2)o1 | 0.979 | 1 | 1
Cc1ccc(SCc2nc(-c3cccc(C)c3)no2)cc1 | 1.01 | 1 | 1
Brc1ccc(CSc2nnc(-c3ccco3)o2)cc1 | 0.995 | 1 | 1
Brc1ccc(-c2nc(-c3ccncc3)no2)cc1 | 0.953 | 0.767 | 1
CN(C)C(=O)c1ccccc1-c1nc(-c2ccccc2Cl)no1 | 0.882 | 1 | 1
COc1ccc(-c2noc(COc3ccc(Cl)cc3)n2)cc1 | 1.04 | 1 | 1
O=C(CSc1nnc(-c2ccccc2)o1)OCc1ccccc1 | 0.999 | 1 | 1
COc1ccc(C(=O)CSc2nnc(-c3ccccc3)o2)cc1 | 0.987 | 1 | 1
